Test [1] can be described thus: inhibitors of TNFa-induced NFkB p65 translocation, primary screen, imaging, HUVEC, MLSMR starter and 10KST1 sets (AID 438;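 active = inhibition above 20% together with a positive visual image hit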;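 also: compound added about 3h40 before a 20 min TNFalpha stimulation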;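 as to inhibition: signal is the nuclear over cytoplasmic p65 intensity ratio per well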). The note with it: HUVEC TNFa-induced p65 nuclear translocation; cell count: measured here: nuclei count (cytotoxicity indicator), at 2.08 µM; inhibition: at 2 µM, stronger effect = higher value, 0% TNFa-plus-vehicle, 100% no-TNFa wells.
The nature of test [2]: reduction of polyQ htt aggregates in cells – imaging, exon1htt(103Q)mCFP cells, high-content imaging, primary screen (AID 483;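 active = visual image review flags a hit and inhibition of aggregation exceeds 20%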;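 also: compound exposure lasted 3 days before fixation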;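 as to nuclei count: percent of the per-plate median nuclei count of sample wells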). The note with it: exon1htt(103Q)mCFP cell line, aggregate imaging, at 2 µM; inhibition of aggregation: stronger effect = higher value; nuclei count: measured here: cell count, toxicity.
Test [3] in a line: endothelial E-selectin expression blockers – imaging, HUVEC, immunofluorescence, MLSMR starter and 10KST1 sets, primary screen (AID 487;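 active = visually confirmed hit in the image check and inhibition above 20%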;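 as to inhibition: signal is fraction of cell area covered by stained E-selectin grains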;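 as to nuclei count: 100% = median nuclei count of all wells on the same plate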). The settings on record: HUVEC TNFalpha-induced E-selectin immunofluorescence imaging, at 2 µM; inhibition: stronger effect = higher value; nuclei count: measured here: cell number, toxicity.
Test [4] has as its target Voltage-gated potassium channel subunit beta-2 (Rattus norvegicus) (UniProt P62483). Description: inhibitors of rat Kvbeta2 reductase activity – biochemical, NADPH fluorescence, primary screen (AID 622;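 active = fluorescence slope higher than the sample average by over 3 SD, cut at about -0.22 in these data, passing the limit was not always enough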;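 also: slope of raw intensity against log time taken from 70 to 1610 s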). The note with it: recombinant KvBeta, 4-cyanobenzaldehyde reduction, at 10 µM, stronger effect = higher value.
The target is the same in test [5]. Description: enhancers of rat Kvbeta2 NADPH turnover – biochemical, NADPH fluorescence, primary screen (AID 623;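 active = NADPH fluorescence slope more negative than the mean of all samples by about 3 SD, 99.7% confidence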;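 also: fluorescence intensity change per second fitted from 20 to 320 s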). The note with it: Recombinant KvBeta, NADPH fluorescence decrease slope, 10 min; at 10 µM; stronger effect = lower value.
The target in test [6] is Alpha-2C adrenergic receptor (Homo sapiens) (UniProt P18825). The experiment in a line: compounds altering alpha2C-coupled GIRK flux – cell-based, HEK293 alpha2C/GIRK1/2, thallium flux, primary screen (AID 624;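 active = fluorescence slope after compound addition differing from the mean of all screened samples at 99.7% confidence, in either direction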;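 also: slope of fluorescence ratio to pre-addition baseline per second over 15 to 24 s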). The settings on record: thallium flux BTC fluorescence, at 10 µM, actives lie on both sides.
Alpha-2C adrenergic receptor (Homo sapiens), sequence (P18825 whole entry, looked up): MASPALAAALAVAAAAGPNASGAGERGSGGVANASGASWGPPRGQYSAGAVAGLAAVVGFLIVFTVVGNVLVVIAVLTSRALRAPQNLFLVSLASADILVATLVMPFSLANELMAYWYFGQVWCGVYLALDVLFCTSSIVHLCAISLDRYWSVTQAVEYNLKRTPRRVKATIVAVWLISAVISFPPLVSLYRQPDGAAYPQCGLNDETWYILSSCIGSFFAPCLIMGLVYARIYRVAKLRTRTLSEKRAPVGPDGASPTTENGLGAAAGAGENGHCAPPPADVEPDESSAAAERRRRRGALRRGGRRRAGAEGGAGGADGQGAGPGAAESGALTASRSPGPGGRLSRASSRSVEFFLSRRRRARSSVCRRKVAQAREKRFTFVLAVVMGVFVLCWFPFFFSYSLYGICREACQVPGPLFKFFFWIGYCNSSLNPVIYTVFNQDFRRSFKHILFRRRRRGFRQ
Test [7] in a line: blockers of RIG-like receptor reporter activation – cell-based, Sendai virus stimulus, luciferase, 10K MLSCN set, TLR/RLR signaling modifier project, primary screen (AID 602276;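 active = inhibition at or above 50% at 10 µM; inactive = inhibition below 50%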;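 also: firefly luciferase from ISG56 promoter only with Renilla not read in this screen; 0% = Sendai virus plus DMSO and 100% = medium plus DMSO without virus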). The note with it: HEK293 RL24 IRF3 luciferase reporter, at 10 µM, stronger effect = higher value. For orientation: In a reporter assay the amount or activity of a reporter protein is the signal.
Test [8] can be described thus: TLR3 IRF3 reporter activation blockers – cell-based, poly I:C stimulus, luciferase, 10K MLSCN set, primary screen (AID 602277). The note with it: HEK293-TLR3 RL24 IRF3 luciferase reporter, at 10 µM, stronger effect = higher value.

Activity calls are given as the source filed them.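 The calls were made as follows, unless noted: active = inhibition of the reporter signal at or above 50%; inactive = inhibition below 50%.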

One may read the inhibition as the relative decrease from the control value, in per cent.

Voltage-gated potassium channel subunit beta-2 (Rattus norvegicus), sequence (P62483 whole entry, looked up): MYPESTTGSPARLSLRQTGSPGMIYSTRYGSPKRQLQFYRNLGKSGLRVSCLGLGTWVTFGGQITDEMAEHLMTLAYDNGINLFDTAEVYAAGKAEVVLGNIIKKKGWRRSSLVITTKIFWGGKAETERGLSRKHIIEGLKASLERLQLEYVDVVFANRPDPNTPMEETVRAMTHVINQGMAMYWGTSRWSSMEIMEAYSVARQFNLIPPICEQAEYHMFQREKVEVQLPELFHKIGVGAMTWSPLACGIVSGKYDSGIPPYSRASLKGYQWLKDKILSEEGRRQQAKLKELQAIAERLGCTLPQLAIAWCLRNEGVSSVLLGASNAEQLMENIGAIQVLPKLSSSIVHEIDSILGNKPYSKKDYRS

With `CCOC(=O)CCCOC(=O)c1ccc(S(=O)(=O)N(C)C)cc1`, in test [1], the cell count was 374. The inhibition in test [1] was -12.5% (inactive); in test [3] it was -8.8% (inactive); in test [7], 0.818% (inactive); in test [8] it was 10.6% (inactive). The inhibition of aggregation in test [2] is 2.8% (inactive). Moreover, the results for the nuclei count in test [2] and in test [3] were 67.5% and 106%, respectively. In addition, the fluorescence slope in test [4] is -0.454 (inactive). The NADPH fluorescence slope in test [5] was -4.3e-05 (inactive). Also, the slope in test [6] was 0.00644 (inactive).
As to `O=C(O)CCNc1nc(-c2ccccc2)nc2ccccc12`, the cell count in test [1] worked out at 619. Besides, the inhibition in test [1] was -7.6% (inactive); in test [3], -28.1% (inactive); in test [7], -3.96% (inactive); in test [8] it was 7.69% (inactive). The inhibition of aggregation in test [2] is -14.3% (inactive). Also, the nuclei count in test [2] came out at 103%; in test [3] it was 127%. In addition, the fluorescence slope in test [4] was -0.579 (inactive). In test [5], the NADPH fluorescence slope is 3e-05 (inactive). For the same compound, the slope in test [6] is 0.00675 (inactive).
On to `O=C(CN1CCCCCC1)OCCN=C1NS(=O)(=O)c2ccccc21`, for which the cell count in test [1] is 384. Also, the inhibition is -1.9% (inactive) in test [1], -187% (inactive) in test [3], 9.82% (inactive) in test [7] and 8.03% (inactive) in test [8]. For the same compound, in test [2], the inhibition of aggregation is -3.1% (inactive). Also, the nuclei count amounted to 62.4% in test [2] and 133% in test [3]. Also, the fluorescence slope in test [4] was -0.599 (inactive). Also, in test [5], the NADPH fluorescence slope is -6.1e-06 (inactive). In test [6], the slope was 0.00669 (inactive).
In the case of `CCn1c(SCC(=O)Nc2ccc(C(=O)OC)cc2)nnc1-c1cccs1`, the cell count in test [1] is 654. In addition, the inhibition in test [1] was 11.5% (inactive); in test [3], 42.7% (inactive); in test [7], 14.1% (inactive); in test [8] it was 12.6% (inactive). In test [2], the inhibition of aggregation was 24.6% (inactive). In addition, the nuclei count was found to be 110% in test [2] and 106% in test [3]. Besides, the fluorescence slope in test [4] was -0.379 (inactive). Moreover, in test [5], the NADPH fluorescence slope was -5.2e-05 (inactive). Besides, the slope in test [6] is 0.00499 (inactive).
As to `CC1CCN(c2c(NCc3ccc(C(=O)N4c5ccccc5CC4C)cc3)c(=O)c2=O)CC1` (centres undefined), in test [1], the cell count amounted to 726. The inhibition is -5.7% (inactive) in test [1], -38.2% (inactive) in test [3], 21.8% (inactive) in test [7] and 45.8% (inactive) in test [8]. Moreover, the inhibition of aggregation in test [2] is 31.5% (inactive). Also, the figures for the nuclei count in test [2] and in test [3] were 104% and 105%, respectively. In test [4], the fluorescence slope is -0.572 (inactive). In addition, in test [5], the NADPH fluorescence slope was -3.6e-05 (inactive). For the same compound, the slope in test [6] was 0.00643 (inactive).
Consider `O=C1C(Cl)=C(N2CCCCC2)C(=O)N1c1ccccc1Cl`, for which the cell count in test [1] is 450. Besides, the inhibition in test [1] is 4.4% (inactive); in test [3], -57.1% (inactive); in test [7] it was 16.8% (inactive); in test [8], 24.8% (inactive). In test [2], the inhibition of aggregation is -0.8% (inactive). The nuclei count in test [2] was determined as 105%; in test [3], 126%. In test [4], the fluorescence slope was -0.465 (inactive). In test [5], the NADPH fluorescence slope was -0.000114 (inactive). Besides, in test [6], the slope is 0.00518 (inactive).
For the compound `CC1CCN(Cc2ccc(NC(=O)C3CCN(c4nnc(-n5cccc5)s4)CC3)cc2)CC1`, the cell count in test [1] stood at 720. Further, the inhibition is -3% (inactive) in test [1], 44.3% (inactive) in test [3], 10.3% (inactive) in test [7] and 44% (inactive) in test [8]. The inhibition of aggregation in test [2] was 13.7% (inactive). The nuclei count worked out at 50.5% in test [2] and 97.9% in test [3]. Also, the fluorescence slope in test [4] is -0.409 (inactive). Also, the NADPH fluorescence slope in test [5] was -5.4e-05 (inactive). Further, the slope in test [6] was 0.0059 (inactive).
Take `Cn1c(C(=O)NCC2CCCO2)cc2c(=O)n(C)c3ccccc3c21` (centres undefined): the cell count in test [1] was found to be 658. Further, the inhibition is -5.5% (inactive) in test [1], -71.5% (inactive) in test [3], 7.53% (inactive) in test [7] and 19% (inactive) in test [8]. The inhibition of aggregation in test [2] is -1.8% (inactive). The nuclei count in test [2] stood at 115%; in test [3] it was 107%. Further, the fluorescence slope in test [4] is -0.583 (inactive). In test [5], the NADPH fluorescence slope was -3.1e-05 (inactive). Also, the slope in test [6] is 0.00806 (inactive).
For `CC1=C(C(N)=O)C(c2ccncc2)n2nc(-c3ccccc3Cl)nc2N1` (centres undefined), the cell count in test [1] was 617. The inhibition is 0% (inactive) in test [1], -1.2% (inactive) in test [3], 3.63% (inactive) in test [7] and 21.9% (inactive) in test [8]. Also, the inhibition of aggregation in test [2] is 5.7% (inactive). Besides, the nuclei count in test [2] was 92.1%; in test [3], 109%. The fluorescence slope in test [4] was -0.528 (inactive). For the same compound, the NADPH fluorescence slope in test [5] was -2.9e-05 (inactive). Also, the slope in test [6] was 0.00735 (inactive).
Consider `Cc1cc(C(=O)Nc2nc3c(s2)CCCC3)cs1`, for which the cell count in test [1] was determined as 347. Moreover, the inhibition in test [1] was 7.6% (inactive); in test [3] it was -6.3% (inactive); in test [7], -47% (inactive); in test [8], -131% (inactive). Besides, the inhibition of aggregation in test [2] was -12.3% (inactive). For the same compound, the nuclei count in test [2] amounted to 111%; in test [3], 107%. In addition, in test [4], the fluorescence slope was -0.532 (inactive). Besides, the NADPH fluorescence slope in test [5] was 1.1e-05 (inactive). In test [6], the slope is 0.00523 (inactive).
`CCCCOCCCNC(=O)c1ccccc1OCC`: in test [1], the cell count was determined as 365. The inhibition was 8.5% (inactive) in test [1], 33.7% (inactive) in test [3], 11.1% (inactive) in test [7] and 7.39% (inactive) in test [8]. The inhibition of aggregation in test [2] is 0.7% (inactive). Also, the nuclei count in test [2] turned out to be 111%; in test [3], 116%. Also, the fluorescence slope in test [4] was -0.317 (inactive). For the same compound, the NADPH fluorescence slope in test [5] was -6.3e-05 (inactive). In test [6], the slope was 0.00615 (inactive).
For `Cc1cc(Oc2ccc(Cl)cc2)nc(-c2ccccc2O)n1`, the cell count in test [1] was 612. In addition, the inhibition was 11.3% (inactive) in test [1], -13.1% (inactive) in test [3], 3.04% (inactive) in test [7] and -8.94% (inactive) in test [8]. Besides, the inhibition of aggregation in test [2] was 4.5% (inactive). Also, the nuclei count was 73.2% in test [2] and 101% in test [3]. Moreover, the fluorescence slope in test [4] was -0.517 (inactive). Moreover, in test [5], the NADPH fluorescence slope is 3.7e-05 (inactive). Also, the slope in test [6] was 0.00665 (inactive).
Take `C=CCN1C(=O)CS/C1=N/c1nccs1`: in test [1], the cell count worked out at 785. Besides, the inhibition is -8.5% (inactive) in test [1], -5.5% (inactive) in test [3], 15.5% (inactive) in test [7] and 14.3% (inactive) in test [8]. For the same compound, the inhibition of aggregation in test [2] is 3.5% (inactive). The results for the nuclei count in test [2] and in test [3] were 107% and 101%, respectively. Also, the fluorescence slope in test [4] is -0.459 (inactive). For the same compound, the NADPH fluorescence slope in test [5] is -1.1e-05 (inactive). Further, the slope in test [6] is 0.00406 (inactive).
For the compound `Cc1c(C)n(C)c2ccc(C(=O)NCc3cccs3)cc12`, the cell count in test [1] is 461. In addition, the inhibition in test [1] was -9.2% (inactive); in test [3] it was 11.8% (inactive); in test [7], -5.31% (inactive); in test [8], -32.8% (inactive). In test [2], the inhibition of aggregation was 19.4% (inactive). The nuclei count amounted to 83.8% in test [2] and 93.5% in test [3]. In addition, the fluorescence slope in test [4] was -0.505 (inactive). Moreover, the NADPH fluorescence slope in test [5] is -3e-05 (inactive). Moreover, the slope in test [6] is 0.00486 (inactive).

The record behind these values is PubChem BioAssay.
